We go through 20 molecules from PubChem BioAssay AID602257 (NMMLSC, 2012).

The nature of this assay: yeast V-ATPase proton pumping modulator potency, dose response, S. cerevisiae, pHLuorin, powder set 1 (AID 602257). The conditions noted are these: vacuolar pH, pHLuorin fluorescence; series mostly up to 100 µM.

Entries with a potency or affinity are not part of this list. Active and inactive are the calls of the source. No rule for the calls is given here.

With `CS(=O)(=O)c1cccc2sc(N3CCN(C(=O)c4ccc([N+](=O)[O-])o4)CC3)nc12`, the call was inactive.
As for `Cc1cc(C(=O)N2CCN(c3nc4ccc(F)cc4s3)CC2)n(C)n1`, the molecule was classed as inactive.
In the case of `Cc1cc(C(=O)N2CCN(c3nc4ccc(F)cc4s3)CC2)no1`, the call was inactive.
With `O=C(C1CCCCC1)N1CCN(c2nc3ccc(F)cc3s2)CC1`, the result was inactive.
The result for `CS(=O)(=O)c1ccc2nc(N3CCN(C(=O)c4ccc([N+](=O)[O-])o4)CC3)sc2c1` reads “inactive”; that for `O=C(c1cccs1)N1CCN(c2nc3ccc(F)cc3s2)CC1`, “inactive”; that for `O=C(c1ccc([N+](=O)[O-])o1)N1CCN(c2nccs2)CC1`, “inactive”.
Regarding `Cc1cc(C(=O)N2CCN(c3nc4ccc(F)cc4s3)CC2)on1`, the molecule was classed as inactive.
For `O=C(c1ccc([N+](=O)[O-])o1)N1CCN(c2ccccn2)CC1`, the molecule was classed as inactive.
Turning to `O=C(c1ccno1)N1CCN(c2nc3ccc(F)cc3s2)CC1`, the call was inactive.
The result for `O=C(c1ccc([N+](=O)[O-])o1)N1CCN(c2nc3ccc(F)cc3s2)CC1` reads “inactive”; that for `Cc1cc(C(=O)N2CCN(c3nc4ccc(F)cc4s3)CC2)nn1C`, “inactive”.
Turning to `COc1ccc2nc(N3CCN(C(=O)c4ccc([N+](=O)[O-])o4)CC3)sc2c1`, the outcome was inactive.
The result for `O=C(c1ccco1)N1CCN(c2nc3ccc(F)cc3s2)CC1` reads “inactive”; that for `O=C(c1nc2ccccc2s1)N1CCN(c2nc3ccc(F)cc3s2)CC1`, “inactive”.
The result for `CC(C)(C)C(=O)N1CCN(c2nc3ccc(F)cc3s2)CC1` reads “inactive”.
Take `O=C(c1ccc(Br)s1)N1CCN(c2nc3ccc(F)cc3s2)CC1`: the call was inactive.
For `O=C(C1CC1)N1CCN(c2nc3ccc(F)cc3s2)CC1`, the call was inactive.
The result for `O=C(c1ccc(Cl)s1)N1CCN(c2nc3ccc(F)cc3s2)CC1` reads “inactive”; that for `O=C(c1cnccn1)N1CCN(c2nc3ccc(F)cc3s2)CC1`, “inactive”.
